Test results published in the supplement of paper PMC11732987, “Enantioselective OTUD7B fragment discovery through chemoproteomics screening and high-throughput optimisation” (Communications Chemistry, 2025).

Columns and labels:
Assay in all cases: log2 ratio of Biotin-Ahx-Ub-VS probe labelling (fragment/DMSO); higher = less target engagement (more negative = stronger competition), active = hit call of the paper (q ≤ 0.05, log2 ratio ≤ -1)
Details in all cases: compound concentration: 200 uM; treatment time: 3 h
[1] = molecular target: T1, USP19 (UniProt O94966)
T1 sequence (whole entry): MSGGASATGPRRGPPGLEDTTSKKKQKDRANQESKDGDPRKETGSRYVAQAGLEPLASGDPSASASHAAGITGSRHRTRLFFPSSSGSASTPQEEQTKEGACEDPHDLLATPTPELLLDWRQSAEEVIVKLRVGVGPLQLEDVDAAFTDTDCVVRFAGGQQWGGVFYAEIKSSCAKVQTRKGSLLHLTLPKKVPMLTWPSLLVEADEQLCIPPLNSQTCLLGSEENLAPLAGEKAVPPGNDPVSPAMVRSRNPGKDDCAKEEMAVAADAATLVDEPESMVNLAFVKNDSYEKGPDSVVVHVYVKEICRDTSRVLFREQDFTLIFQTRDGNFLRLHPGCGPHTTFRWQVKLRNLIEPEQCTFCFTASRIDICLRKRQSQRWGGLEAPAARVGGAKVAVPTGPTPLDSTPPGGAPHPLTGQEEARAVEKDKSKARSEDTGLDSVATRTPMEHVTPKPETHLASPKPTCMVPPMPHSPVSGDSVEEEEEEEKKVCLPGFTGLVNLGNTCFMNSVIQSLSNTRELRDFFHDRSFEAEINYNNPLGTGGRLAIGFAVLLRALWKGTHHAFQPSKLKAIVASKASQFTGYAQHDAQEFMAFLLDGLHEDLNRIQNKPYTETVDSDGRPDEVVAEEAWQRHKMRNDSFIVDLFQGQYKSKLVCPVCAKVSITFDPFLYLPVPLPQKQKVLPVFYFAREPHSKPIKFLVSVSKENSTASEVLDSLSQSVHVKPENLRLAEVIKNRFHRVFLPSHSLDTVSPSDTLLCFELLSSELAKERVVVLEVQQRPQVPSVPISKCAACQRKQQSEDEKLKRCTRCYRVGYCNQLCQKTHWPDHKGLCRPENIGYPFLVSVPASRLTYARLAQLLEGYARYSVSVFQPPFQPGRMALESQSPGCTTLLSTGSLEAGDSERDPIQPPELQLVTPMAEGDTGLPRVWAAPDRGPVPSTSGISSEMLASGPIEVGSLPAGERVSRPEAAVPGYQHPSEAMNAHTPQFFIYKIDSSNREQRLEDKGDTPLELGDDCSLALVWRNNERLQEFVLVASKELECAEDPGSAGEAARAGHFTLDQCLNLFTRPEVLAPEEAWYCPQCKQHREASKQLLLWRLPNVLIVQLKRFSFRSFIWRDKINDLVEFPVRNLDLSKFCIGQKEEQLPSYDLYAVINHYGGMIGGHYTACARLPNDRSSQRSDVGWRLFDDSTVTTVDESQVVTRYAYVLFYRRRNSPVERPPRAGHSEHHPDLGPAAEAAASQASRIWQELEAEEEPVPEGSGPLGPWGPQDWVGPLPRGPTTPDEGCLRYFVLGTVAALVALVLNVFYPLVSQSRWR
Outline: (§1)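 The table lists average log2 ratios of fragment over vehicle, from an unpaired t-test on global-median-normalised Spectronaut label-free quantities. Proteins with ≥2 unique peptides were used. Samples were HEK293T lysate (495 µg) treated in triplicate with fragment at 200 µM or vehicle for 3 h, then with Biotin-Ahx-Ub-VS (0.5 µM final) for 1 h, with labelled DUBs NeutrAvidin-enriched and run by diaPASEF LC-MS/MS.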

[2] = molecular target: T2, USP22 (UniProt Q9UPT9)
T2 sequence (whole entry): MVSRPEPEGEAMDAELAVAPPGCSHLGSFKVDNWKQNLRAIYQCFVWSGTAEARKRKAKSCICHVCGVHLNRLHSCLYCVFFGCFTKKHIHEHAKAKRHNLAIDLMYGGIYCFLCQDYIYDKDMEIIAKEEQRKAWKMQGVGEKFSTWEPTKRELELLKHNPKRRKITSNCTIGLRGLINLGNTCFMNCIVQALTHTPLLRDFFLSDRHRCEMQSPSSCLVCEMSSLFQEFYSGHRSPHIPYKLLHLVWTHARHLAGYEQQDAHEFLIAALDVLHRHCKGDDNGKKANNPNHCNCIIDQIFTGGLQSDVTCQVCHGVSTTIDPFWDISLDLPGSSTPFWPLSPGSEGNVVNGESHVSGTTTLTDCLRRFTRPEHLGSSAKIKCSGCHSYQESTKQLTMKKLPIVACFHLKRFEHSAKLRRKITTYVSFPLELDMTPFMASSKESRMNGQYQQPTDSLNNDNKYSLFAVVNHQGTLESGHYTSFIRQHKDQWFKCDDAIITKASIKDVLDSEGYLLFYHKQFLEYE
Outline: as §1

[3] = molecular target: USP24 (UniProt Q9UPU5)
Outline: as §1

[4] = molecular target: T3, USP25 (UniProt Q9UHP3)
T3 sequence (whole entry): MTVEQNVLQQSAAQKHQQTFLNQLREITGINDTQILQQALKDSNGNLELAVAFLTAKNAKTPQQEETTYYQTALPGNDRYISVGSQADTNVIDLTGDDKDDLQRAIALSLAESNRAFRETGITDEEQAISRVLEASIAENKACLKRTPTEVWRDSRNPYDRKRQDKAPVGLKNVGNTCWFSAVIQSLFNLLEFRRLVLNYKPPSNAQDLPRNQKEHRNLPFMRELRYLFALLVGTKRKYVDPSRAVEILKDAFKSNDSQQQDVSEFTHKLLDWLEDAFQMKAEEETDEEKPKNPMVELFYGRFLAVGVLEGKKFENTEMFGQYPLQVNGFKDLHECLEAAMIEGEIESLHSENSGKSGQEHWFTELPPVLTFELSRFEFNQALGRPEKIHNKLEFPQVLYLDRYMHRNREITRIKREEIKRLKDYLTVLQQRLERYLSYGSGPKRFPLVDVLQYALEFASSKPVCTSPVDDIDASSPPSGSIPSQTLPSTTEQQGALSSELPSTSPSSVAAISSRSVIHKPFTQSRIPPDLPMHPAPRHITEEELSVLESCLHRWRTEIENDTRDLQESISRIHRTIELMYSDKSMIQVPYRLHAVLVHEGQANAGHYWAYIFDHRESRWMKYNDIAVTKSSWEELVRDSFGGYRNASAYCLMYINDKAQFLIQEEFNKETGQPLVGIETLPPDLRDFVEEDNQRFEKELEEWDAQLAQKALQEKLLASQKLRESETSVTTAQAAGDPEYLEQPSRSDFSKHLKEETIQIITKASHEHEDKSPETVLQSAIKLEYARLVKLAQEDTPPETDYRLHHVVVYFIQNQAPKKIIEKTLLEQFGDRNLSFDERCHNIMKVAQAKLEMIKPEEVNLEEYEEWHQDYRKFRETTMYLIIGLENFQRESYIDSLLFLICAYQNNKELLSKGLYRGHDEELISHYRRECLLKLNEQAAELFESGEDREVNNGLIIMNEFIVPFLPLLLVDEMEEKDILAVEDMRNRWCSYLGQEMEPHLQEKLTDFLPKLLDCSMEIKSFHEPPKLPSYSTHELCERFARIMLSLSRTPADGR
Outline: as §1

[5] = molecular target: T4, USP28 (UniProt Q96RU2)
T4 sequence (whole entry): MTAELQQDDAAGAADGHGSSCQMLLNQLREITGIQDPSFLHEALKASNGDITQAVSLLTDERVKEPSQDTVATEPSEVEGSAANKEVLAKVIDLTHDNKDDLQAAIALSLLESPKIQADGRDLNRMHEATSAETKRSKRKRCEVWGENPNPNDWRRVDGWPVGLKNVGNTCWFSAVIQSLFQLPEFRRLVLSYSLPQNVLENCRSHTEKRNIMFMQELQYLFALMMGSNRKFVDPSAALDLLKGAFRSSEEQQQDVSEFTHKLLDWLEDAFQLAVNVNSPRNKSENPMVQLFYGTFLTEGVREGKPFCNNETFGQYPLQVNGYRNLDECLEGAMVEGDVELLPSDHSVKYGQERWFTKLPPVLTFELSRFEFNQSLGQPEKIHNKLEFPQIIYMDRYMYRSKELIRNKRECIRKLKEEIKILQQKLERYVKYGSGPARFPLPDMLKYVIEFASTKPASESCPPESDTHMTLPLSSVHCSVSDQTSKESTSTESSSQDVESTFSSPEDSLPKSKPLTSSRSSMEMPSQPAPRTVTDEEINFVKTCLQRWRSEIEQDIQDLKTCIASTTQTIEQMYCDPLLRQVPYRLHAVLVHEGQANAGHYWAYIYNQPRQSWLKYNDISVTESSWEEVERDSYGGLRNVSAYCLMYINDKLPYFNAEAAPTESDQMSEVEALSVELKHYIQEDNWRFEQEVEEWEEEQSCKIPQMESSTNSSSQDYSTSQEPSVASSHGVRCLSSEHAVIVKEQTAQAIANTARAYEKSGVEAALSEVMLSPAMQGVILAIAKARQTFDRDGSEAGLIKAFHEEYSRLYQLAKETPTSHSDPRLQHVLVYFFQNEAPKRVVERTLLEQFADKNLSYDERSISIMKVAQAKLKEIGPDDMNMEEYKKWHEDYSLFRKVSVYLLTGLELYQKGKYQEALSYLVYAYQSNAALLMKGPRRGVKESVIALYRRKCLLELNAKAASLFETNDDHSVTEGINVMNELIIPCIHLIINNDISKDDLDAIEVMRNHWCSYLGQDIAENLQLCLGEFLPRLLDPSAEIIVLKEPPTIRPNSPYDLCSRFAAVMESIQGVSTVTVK
Outline: as §1

Measured: log2 ratio of Biotin-Ahx-Ub-VS probe labelling

Chain of USP24 (Q9UPU5 whole entry): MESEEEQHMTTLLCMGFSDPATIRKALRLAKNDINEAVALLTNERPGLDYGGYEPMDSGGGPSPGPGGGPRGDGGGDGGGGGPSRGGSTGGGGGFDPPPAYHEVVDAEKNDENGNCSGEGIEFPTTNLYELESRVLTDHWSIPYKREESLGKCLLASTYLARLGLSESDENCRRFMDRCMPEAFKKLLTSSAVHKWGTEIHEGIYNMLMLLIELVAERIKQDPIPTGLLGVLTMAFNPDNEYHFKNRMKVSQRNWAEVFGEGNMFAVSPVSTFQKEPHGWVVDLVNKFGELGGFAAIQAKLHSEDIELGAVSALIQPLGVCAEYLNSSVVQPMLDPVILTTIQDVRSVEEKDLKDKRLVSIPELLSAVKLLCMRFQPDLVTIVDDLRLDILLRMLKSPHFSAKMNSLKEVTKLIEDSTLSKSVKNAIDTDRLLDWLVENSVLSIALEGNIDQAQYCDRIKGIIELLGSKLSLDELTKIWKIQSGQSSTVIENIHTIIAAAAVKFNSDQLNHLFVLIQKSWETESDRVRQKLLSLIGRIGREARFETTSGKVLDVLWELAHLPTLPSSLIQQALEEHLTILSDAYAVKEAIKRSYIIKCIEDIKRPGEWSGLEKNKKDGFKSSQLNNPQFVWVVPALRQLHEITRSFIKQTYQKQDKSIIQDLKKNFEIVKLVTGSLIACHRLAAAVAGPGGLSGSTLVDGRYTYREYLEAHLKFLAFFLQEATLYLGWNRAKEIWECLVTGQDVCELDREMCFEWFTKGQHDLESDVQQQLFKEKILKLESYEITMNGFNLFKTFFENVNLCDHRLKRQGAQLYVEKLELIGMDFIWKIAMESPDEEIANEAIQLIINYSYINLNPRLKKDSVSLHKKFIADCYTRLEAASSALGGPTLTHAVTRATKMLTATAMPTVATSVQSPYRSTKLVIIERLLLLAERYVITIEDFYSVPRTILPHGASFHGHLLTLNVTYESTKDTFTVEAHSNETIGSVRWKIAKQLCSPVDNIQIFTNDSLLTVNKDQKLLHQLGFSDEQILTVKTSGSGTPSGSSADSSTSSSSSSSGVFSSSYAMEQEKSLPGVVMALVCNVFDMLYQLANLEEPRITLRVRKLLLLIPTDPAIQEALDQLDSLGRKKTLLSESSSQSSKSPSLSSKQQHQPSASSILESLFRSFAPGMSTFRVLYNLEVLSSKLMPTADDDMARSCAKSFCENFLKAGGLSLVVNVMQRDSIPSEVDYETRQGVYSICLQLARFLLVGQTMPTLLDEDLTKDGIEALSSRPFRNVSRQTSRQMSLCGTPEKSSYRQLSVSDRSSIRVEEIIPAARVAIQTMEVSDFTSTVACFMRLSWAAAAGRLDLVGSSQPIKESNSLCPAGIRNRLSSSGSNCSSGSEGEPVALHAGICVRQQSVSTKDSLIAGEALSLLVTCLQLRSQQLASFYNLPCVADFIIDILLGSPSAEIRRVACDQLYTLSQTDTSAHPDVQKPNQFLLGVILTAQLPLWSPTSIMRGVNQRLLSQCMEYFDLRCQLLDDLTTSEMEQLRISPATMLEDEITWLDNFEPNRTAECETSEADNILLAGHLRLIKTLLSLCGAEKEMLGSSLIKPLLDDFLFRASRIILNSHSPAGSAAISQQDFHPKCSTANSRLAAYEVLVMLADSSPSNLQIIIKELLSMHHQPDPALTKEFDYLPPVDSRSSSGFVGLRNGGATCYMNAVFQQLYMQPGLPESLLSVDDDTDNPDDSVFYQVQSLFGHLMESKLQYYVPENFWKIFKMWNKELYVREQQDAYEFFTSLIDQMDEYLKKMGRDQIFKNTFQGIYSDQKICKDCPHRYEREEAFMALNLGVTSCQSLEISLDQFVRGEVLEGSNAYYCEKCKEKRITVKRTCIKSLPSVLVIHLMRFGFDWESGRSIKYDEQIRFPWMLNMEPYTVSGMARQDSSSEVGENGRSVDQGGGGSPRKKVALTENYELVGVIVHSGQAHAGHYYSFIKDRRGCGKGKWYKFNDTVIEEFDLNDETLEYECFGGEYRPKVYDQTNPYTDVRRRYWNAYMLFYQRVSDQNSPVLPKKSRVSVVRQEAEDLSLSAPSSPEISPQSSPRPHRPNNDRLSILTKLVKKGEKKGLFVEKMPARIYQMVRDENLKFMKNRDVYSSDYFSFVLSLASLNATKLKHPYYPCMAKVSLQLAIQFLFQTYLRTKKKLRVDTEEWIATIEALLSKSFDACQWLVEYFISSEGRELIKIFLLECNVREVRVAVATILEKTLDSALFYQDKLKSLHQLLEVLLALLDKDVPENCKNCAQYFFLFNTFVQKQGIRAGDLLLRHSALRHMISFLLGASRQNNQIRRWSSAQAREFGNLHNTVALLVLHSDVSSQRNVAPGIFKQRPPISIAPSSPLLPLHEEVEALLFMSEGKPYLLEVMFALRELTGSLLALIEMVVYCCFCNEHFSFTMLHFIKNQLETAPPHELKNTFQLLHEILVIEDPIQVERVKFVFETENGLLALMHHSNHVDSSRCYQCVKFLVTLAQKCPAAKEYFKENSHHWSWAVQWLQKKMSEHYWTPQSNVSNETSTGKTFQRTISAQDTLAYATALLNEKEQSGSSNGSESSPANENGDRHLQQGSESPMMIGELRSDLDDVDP

O=C(CCl)NC1CCS(=O)(=O)c2ccccc21 (stereo not given)
inactive: [1] -0.237 | [2] -0.0769 | [3] -0.183 | [4] -0.461 | [5] -0.943
